The record followed here is PubChem BioAssay (EPA / NIEHS).

The structures appear in SMILES notation. The source made the active and inactive calls. Rule for the calls: active = hit-call score of the fitted dose curve at least 0.9, where 1 is the maximum; inactive = score below 0.9.

Assay [1] concerns the target Transcription factor E2F1 (Homo sapiens) (UniProt Q01094). Description: ATG_E2F_CIS: Attagene CIS-FACTORIAL HepG2 Assay for human E2F Transcription Factor 1 (AID 2282935). The following applies: HepG2 Attagene cis-reporter, E2F reporter RNA transcripts; actives raise or lower the signal. The method, boiled down:
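Total RNA from 24 h-treated, reporter-transfected HepG2 cells undergoes DNase I treatment, oligo(dT) reverse transcription, PCR and 6-FAM primer extension before capillary electrophoresis.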

Assay [2] can be described thus: ATG_E_Box_CIS: Attagene CIS-FACTORIAL HepG2 Assay for human Enhancer Box (E-box) (AID 2282936). Particulars: HepG2 E-box cis-reporter transcription, actives raise or lower the signal. The method, boiled down: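 DMSO served as negative control and baseline for bidirectional fitting. Human hepatoma HepG2 cells, transiently transfected with cis-reporter constructs, were dosed 24 h; reporter mRNA read by RT-PCR and capillary electrophoresis.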

Assay [3] is described as follows: ATG_M_61_CIS: Attagene CIS-FACTORIAL HepG2 Assay for M61 Transcription Factor (Internal Marker) (AID 2282937). Particulars: HepG2 Attagene CIS-FACTORIAL M61 internal marker reporter; actives raise or lower the signal. In outline:
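HepG2 cells transiently transfected with cis-element-driven multiple reporter transcription units, dosed for 24 h. Reporter mRNA measured by RT-PCR, 6-FAM primer-extension labelling, HpaI digestion and capillary electrophoresis; bidirectional fit versus DMSO baseline.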

Assay [4] can be described thus: ATG_EGR_CIS: Attagene CIS-FACTORIAL HepG2 Assay for human Early Growth Response 1 (EGR1) (AID 2282938). The following applies: HepG2 Attagene CIS-FACTORIAL EGR reporter mRNA; actives raise or lower the signal. The method, boiled down: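 HepG2 cells transiently transfected with cis-promoter-driven multiplexed reporter transcription units; reporter mRNA measured 24 h after compound dosing by RT-PCR, 6-FAM primer extension, HpaI digestion and capillary electrophoresis. Bidirectional fit versus DMSO baseline.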

Assay [5] can be described thus: ATG_M_19_CIS: Attagene CIS-FACTORIAL HepG2 Assay for M19 Transcription Factor (Internal Marker) (AID 2282939). Particulars: HepG2 Attagene CIS-FACTORIAL M19 internal marker reporter; actives raise or lower the signal. In outline: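 Following a 24 h exposure, RNA from transfected HepG2 cells was reverse-transcribed, PCR-amplified with reporter-specific primers, end-labelled with 6-FAM and HpaI-digested before capillary separation. Values represent gain or loss versus DMSO.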

Assay [6] is described as follows: ATG_ERE_CIS: Attagene CIS-FACTORIAL HepG2 Assay for Estrogen Response Element (ERE) (AID 2282940). The following applies: HepG2 ERE cis-reporter, Attagene RNA transcript; actives raise or lower the signal. In outline:
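HepG2, transient cis-reporter units, 24 h exposure. RNA isolated, oligo(dT) RT, reporter-specific PCR, FAM extension, HpaI cut, CE detection. Gain/loss-of-signal vs DMSO.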

A short description of assay [7]: ATG_Ets_CIS: Attagene CIS-FACTORIAL HepG2 Assay for human Erythroblast Transformation Specific (ETS) (AID 2282941). Particulars: HepG2 ETS cis-reporter transcription, actives raise or lower the signal. The method, boiled down: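 Human HepG2 hepatoma cells were transiently transfected with promoter-driven reporter constructs and treated for 24 hours. Reporter transcripts were quantified by RT-PCR with fluorescent primer extension; bidirectional curve fitting used DMSO as reference.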

Assay [8] has as its target Hepatocyte nuclear factor 3-beta (Homo sapiens) (UniProt Q9Y261). Briefly: ATG_FoxA2_CIS: Attagene CIS-FACTORIAL HepG2 Assay for human Forkhead box A2 (FOXA2) (AID 2282942). The following applies: HepG2 cis-reporter transcription factor activity, 24 h; actives raise or lower the signal. In outline:
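HepG2 cells transiently transfected with multiple cis-regulated reporter transcription units, dosed for 24 h. Reporter mRNA measured by RT-PCR, 6-FAM labelling, HpaI digestion and capillary electrophoresis; bidirectional fitting against DMSO baseline.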

Assay [9] in a line: ATG_FoxO_CIS: Attagene CIS-FACTORIAL HepG2 Assay for human Forkhead box O (FoxO) (AID 2282943). Particulars: HepG2 Attagene cis-reporter, FoxO element, mRNA; actives raise or lower the signal. The method, boiled down:
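Human hepatoma HepG2 cells carry transiently introduced reporter transcription units controlled by cis promoter elements. Chemical treatment lasted 24 h, and mRNA signal was compared with DMSO.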

Assay [10] is described as follows: ATG_GATA_CIS: Attagene CIS-FACTORIAL HepG2 Assay for human GATA Binding Protein (AID 2282944). The following applies: HepG2 GATA cis-element reporter, Attagene multiplex mRNA; actives raise or lower the signal. The method, boiled down: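 DMSO serves as negative control and baseline for bidirectional fitting of reporter mRNA changes. HepG2 cells bearing transiently transfected cis-promoter reporters were exposed 24 h; transcripts detected via RT-PCR and capillary electrophoresis.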

Transcription factor E2F1 (Homo sapiens), sequence (Q01094 whole entry, looked up): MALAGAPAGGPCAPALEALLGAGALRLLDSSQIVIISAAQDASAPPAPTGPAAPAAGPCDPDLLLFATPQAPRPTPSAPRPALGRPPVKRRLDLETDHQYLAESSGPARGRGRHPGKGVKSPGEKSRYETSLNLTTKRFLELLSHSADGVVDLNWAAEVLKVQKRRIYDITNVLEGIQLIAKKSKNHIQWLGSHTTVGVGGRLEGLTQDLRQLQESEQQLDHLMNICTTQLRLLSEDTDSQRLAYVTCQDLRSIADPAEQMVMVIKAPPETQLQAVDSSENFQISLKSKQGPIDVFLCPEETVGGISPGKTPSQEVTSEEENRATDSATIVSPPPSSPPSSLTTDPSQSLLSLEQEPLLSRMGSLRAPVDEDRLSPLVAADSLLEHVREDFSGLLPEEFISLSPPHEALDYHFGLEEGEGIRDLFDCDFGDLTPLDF
Hepatocyte nuclear factor 3-beta (Homo sapiens), sequence (Q9Y261 whole entry, looked up): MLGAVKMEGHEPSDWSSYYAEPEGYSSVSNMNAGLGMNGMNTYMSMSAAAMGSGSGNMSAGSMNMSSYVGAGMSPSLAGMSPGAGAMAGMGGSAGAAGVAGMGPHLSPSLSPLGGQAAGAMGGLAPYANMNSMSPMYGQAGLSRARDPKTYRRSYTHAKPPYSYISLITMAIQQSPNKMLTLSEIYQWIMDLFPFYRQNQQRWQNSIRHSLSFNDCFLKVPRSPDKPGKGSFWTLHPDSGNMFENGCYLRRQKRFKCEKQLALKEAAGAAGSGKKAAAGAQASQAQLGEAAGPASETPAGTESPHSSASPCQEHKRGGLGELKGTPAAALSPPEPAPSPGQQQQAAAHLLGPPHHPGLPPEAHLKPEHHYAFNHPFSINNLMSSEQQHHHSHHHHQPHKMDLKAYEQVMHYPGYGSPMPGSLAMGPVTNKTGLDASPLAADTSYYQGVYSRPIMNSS

With `CC1COC(=O)O1` (stereo not drawn), the outcome in assay [1], in [2], in assay [3], in [4], in assay [5] and in [6] was inactive. The compound was classed as inactive in [7], in assay [8], in [9] and in assay [10].

As usually defined, the AC50 is the concentration giving half of the maximal activity seen. As for `O=c1cc(-c2ccc(O)cc2)oc2cc(O)cc(O)c12`, the call in assay [1], in assay [2], in assay [3], in assay [5], in [8] and in assay [9] was inactive. For the same compound, in assay [10], the compound was classed as inactive. For the same compound, the values for the AC50 in [4], in assay [6] and in assay [7] were 10.1 µM (active), 1.18 µM (active) and 17.5 µM (active), respectively.

Regarding `CCOC(=O)CCCCCCCCC(=O)OCC`, the outcome in [1], in assay [2], in assay [3], in assay [4], in [5] and in [6] was inactive. Besides, the compound was called inactive in [7], in assay [8], in [9] and in assay [10].

As for `C1CCCNCC1`, the compound was called inactive in assay [1], in assay [2], in [3], in assay [4], in [5] and in assay [6]. For the same compound, the call in [7], in assay [8], in assay [9] and in assay [10] was inactive.

For `Cc1cc(N)n(-c2ccccc2)n1`, the call in assay [1], in [2], in assay [3], in [4], in assay [5] and in assay [6] was inactive. Also, the compound was called inactive in assay [7], in assay [8], in assay [9] and in assay [10].

In the case of `CC(=O)c1ccc2ccccc2c1`, the outcome in assay [1], in [2], in assay [3], in assay [4], in assay [5] and in [6] was inactive. Further, the result in [7], in [8], in assay [9] and in assay [10] was inactive.

For `O=[N+]([O-])c1cc(N(CCO)CCO)ccc1NCCO`, the outcome in [1], in assay [2], in [3], in assay [4], in assay [5] and in [6] was inactive. For the same compound, the compound was classed as inactive in assay [7], in assay [8], in assay [9] and in assay [10].

With `CCOC(=O)CC(C)C`, the result in assay [1], in [2], in assay [3], in assay [4], in [5] and in assay [6] was inactive. In addition, the compound was called inactive in assay [7], in assay [8], in assay [9] and in assay [10].

For `CCn1cc(C(=O)O)c(=O)c2ccc(C)nc21`, the compound was called inactive in assay [1], in assay [2], in [3], in [4], in assay [5] and in [6]. Besides, the compound was classed as inactive in assay [7], in [8], in assay [9] and in assay [10].

With `CN1CCc2cccc3c2[C@H]1Cc1ccc(O)c(O)c1-3`, the call in [1], in assay [3], in assay [4], in assay [5], in assay [7] and in assay [8] was inactive. Besides, the compound was called inactive in [9] and in assay [10]. The concentration at half-maximal activity (AC50) in assay [2] is 2.76 µM (active); in [6], 0.386 µM (active).

For `CCCCCc1cccc(=O)o1`, the result in assay [1], in assay [2], in [3], in assay [4], in [5] and in assay [6] was inactive. In addition, the call in [7], in assay [8], in [9] and in assay [10] was inactive.

Consider `CC1=CC(C)C(C=O)C(C)C1` (stereo not drawn) (tested in a mixture with another compound), for which the outcome in [1], in [2], in assay [3], in [4], in assay [5] and in assay [6] was inactive. The compound was classed as inactive in [7], in [8], in [9] and in assay [10].

For `O=Cc1ccccc1O`, the outcome in assay [1], in assay [2], in assay [3], in assay [4], in [5] and in [7] was inactive. For the same compound, the outcome in [8], in assay [9] and in assay [10] was inactive. In assay [6], the concentration at half-maximal activity (AC50) was 25.2 µM (active).

`CCCCCCCC1CCCC1=O` (stereo not drawn): the compound was classed as inactive in [1], in assay [2], in [3], in assay [4], in [5] and in assay [6]. Further, the compound was called inactive in assay [7], in [8], in assay [9] and in assay [10].

Consider `CC(=O)CC(C)(C)C1CCCCC1`, for which the compound was classed as inactive in assay [1], in assay [2], in assay [3], in assay [4], in assay [5] and in assay [6]. Further, the result in assay [7], in assay [8], in [9] and in [10] was inactive.

As for `ClCCOCCOCCCl`, the compound was classed as inactive in assay [1], in [2], in [3], in [4], in assay [5] and in assay [6]. Further, the result in assay [7], in assay [8], in assay [9] and in assay [10] was inactive.

Take `CC(=O)Nc1cc(S(=O)(=O)O)cc2cc(S(=O)(=O)O)c(N=Nc3ccccc3)c(O)c12`: the compound was called inactive in [1], in assay [2], in assay [3], in assay [4], in [5] and in assay [6]. Besides, the call in assay [7], in assay [8], in assay [9] and in assay [10] was inactive.

Consider `CC1(C)CC(N)CC(C)(CN)C1` (stereo not drawn), for which the result in [1], in assay [2], in assay [3], in assay [4], in [5] and in assay [6] was inactive. Moreover, the compound was classed as inactive in assay [7], in assay [8], in assay [9] and in assay [10].

`CCC(=O)OC(C)(C)C1CC=C(C)CC1` (stereo not drawn): the outcome in assay [1], in [2], in [3], in assay [4], in assay [5] and in [7] was inactive. The outcome in [8], in assay [9] and in assay [10] was inactive. Besides, the AC50 in assay [6] was 100 µM (active).

Turning to `O=S1(=O)CC=CC1`, the compound was classed as inactive in assay [1], in [2], in assay [3], in assay [4], in assay [5] and in assay [6]. In addition, the result in [7], in assay [8], in [9] and in [10] was inactive.

In the case of `CC(=O)OC/C=C(C)/C=C/C=C(C)/C=C/C1=C(C)CCCC1(C)C`, the outcome in assay [1], in [2], in assay [3], in assay [5], in assay [6] and in assay [7] was inactive. Moreover, the compound was called inactive in assay [8], in assay [9] and in assay [10]. The half-maximal activity concentration (AC50) in assay [4] was 122 µM (active).

Regarding `CCOCC(C)O` (stereo not drawn), the compound was classed as inactive in assay [1], in assay [2], in assay [3], in assay [4], in assay [5] and in assay [6]. In addition, the compound was classed as inactive in [7], in assay [8], in assay [9] and in assay [10].

Turning to `CCCCCCCCCCCCCCCCCC(=O)OCCCCCCCCCCCCCC(C)C`, the compound was called inactive in assay [1], in assay [2], in [3], in [4], in [5] and in [7]. The compound was called inactive in assay [8], in [9] and in [10]. Further, in assay [6], the AC50 is 28.7 µM (active).

With `CCCCCCC(O)CCOC(C)=O` (stereo not drawn), the compound was called inactive in [1], in [2], in [3], in assay [4], in [5] and in assay [6]. Besides, the outcome in [7], in [8], in [9] and in assay [10] was inactive.

As for `C=C(C)C(=O)OCCC(C)OC(=O)C(=C)C` (stereo not drawn), the compound was classed as inactive in [1], in [2], in [3], in assay [4], in assay [5] and in assay [6]. Moreover, the outcome in assay [7], in [8], in [9] and in [10] was inactive.

For the compound `OC[C@H]1O[C@@H](O[C@H]2[C@H](O)[C@@H](O)[C@H](O)O[C@@H]2CO)[C@H](O)[C@@H](O)[C@H]1O`, the call in assay [1], in [2], in assay [3], in assay [4], in assay [5] and in [6] was inactive. The compound was called inactive in assay [7], in [9] and in [10].

As for `CCC(=O)OC/C=C(\C)CCC=C(C)C`, the call in assay [1], in assay [2], in assay [3], in assay [4], in assay [5] and in assay [6] was inactive. Moreover, the result in [7], in assay [9] and in [10] was inactive.
